Among the data in PubChem BioAssay (NCI) are growth values, retold here.

The panel holds about 83,000 compounds, 20% with a hit somewhere; the sample as a whole holds those more often.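 Values shown are percent growth following 48 h exposure of cells in 96-well plates to a single concentration of compound; below 10 was considered active.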 Values without a mark were called inactive. Activity calls are given as the source filed them.

What all share (experiment): NCI-60 one-dose screen, 48 h (100 = growth as untreated, 0 = no growth, -100 = all killed)
Holding throughout (settings): 10 µM unless noted

Assay [1] concerns NCI-H23 lung.
Assay [2] deals with NCI-H226 lung.
In assay [3] the test system is NCI-H322M lung.
Assay [4] relates to HOP-62 NSCLC.
In assay [5] the test system is NCI-H460 lung.
Assay [6] has as its system HOP-92 NSCLC.
The subject of assay [7] is NCI-H522 lung.
Assay [8] relates to A549/ATCC NSCLC.
In assay [9] the test system is 786-0 renal.
Assay [10] concerns COLO 205 colon.

Take `COc1ccccc1/C=C/C(=O)c1ccc(OC)c(S(N)(=O)=O)c1`: the growth in [1] was 23.2%; in assay [2], 39.8%; in assay [3], 30.5%; in assay [4], 13.5%; in [5], 5.83% (active); in [6], 48.6%. Also, the growth was -9.78% (active) in [7], 5.93% (active) in [8], 24% in assay [9] and 1.12% (active) in assay [10].
Consider `O=c1[nH]c2ccccc2cc1CSc1nccc(-c2ccc3ccccc3c2)n1`, for which the growth was 77.8% in [1]; 70.4% in assay [2]; 96% in assay [3]; 71.5% in assay [4]; 77% in assay [5]; 68.5% in assay [6]. The growth in assay [7] is 49.6%; in [8] it was 56.8%; in assay [9] it was 78.3%; in assay [10], 83.3%.
Consider `Nc1n[nH]c2cccc(C#Cc3cccc(NC(=O)c4cccc(Cl)c4)c3)c12`, for which the growth is 38.2% in [1]; 45.8% in assay [2]; 49.1% in assay [3]; 33.6% in [4]; 24.7% in assay [5]; 9.55% (active) in [6]. Besides, the growth was 11.4% in [7], 24.7% in [8], 11.2% in [9] and 19.2% in [10].
For `CCCCOc1ccc(NC(=O)c2sc3nc(C)ccc3c2N)cc1`, the growth in assay [1] was -69.5% (active); in assay [2], 10.2%; in assay [3], 40.3%; in assay [4] it was 21.9%; in assay [5], 7.45% (active); in assay [6], -37.2% (active). Moreover, the growth in [7] is 17.3%; in assay [8], 0.0895% (active); in [9], -78.5% (active); in [10] it was 80.4%.
Turning to `O=C1N/C(=N\c2nccs2)S/C1=C\C=C/c1ccccc1`, the growth is 55.8% in assay [1]; 81.5% in assay [2]; 30.4% in [3]; 43% in [4]; 26.4% in assay [5]; 64% in [6]. Further, the growth was 19.8% in assay [7], -81.1% (active) in assay [8], 31% in [9] and 33.2% in assay [10].
Regarding `CCN1C(=O)/C(=N\N=C(/C)c2ccc3c(c2)Nc2ccccc2S3)c2cc(Cl)ccc21`, the growth is 50.4% in [1]; 66.7% in assay [2]; 91.3% in [3]; 92.9% in assay [4]; 63.4% in [5]; 29.8% in [6]. The growth in assay [7] is 54%; in assay [8], 49.8%; in assay [9], 75%; in [10], 89.8%.
For the compound `Cc1ccc(C(=O)CSc2nc3ccc(C)cc3c(=O)n2-c2ccc(F)cc2)cc1`, the growth was 56.8% in assay [1]; 15% in [2]; 60% in assay [3]; 7.49% (active) in assay [4]; 32.7% in assay [5]; -0.0399% (active) in assay [6]. The growth in [7] is 63.8%; in assay [8], 57.6%; in [9], -3.55% (active); in [10] it was 84%.
With `O=C(O)c1ccc(-c2ccc(/C=N/NC(=O)c3[nH]c4ccc(Br)cc4c3-c3ccccc3)o2)cc1`, the growth is 18.3% in assay [1]; 44.3% in assay [2]; 37.5% in assay [3]; 9.47% (active) in assay [4]; 7.72% (active) in assay [5]; -8.72% (active) in [6]. The growth in assay [7] was -33.8% (active); in assay [8], 49.5%; in assay [9], 19.5%; in assay [10], 29.3%.
`CCC(C)(C)c1ccc(OCCCCCCN2CCN(c3ccncc3)CC2)cc1`: the growth was 1.24% (active) in assay [1]; 35.6% in assay [2]; 47.6% in [3]; 35.1% in assay [4]; -29.7% (active) in assay [5]; -27.8% (active) in [6]. Further, the growth in assay [7] was 8.93% (active); in assay [8] it was 32.8%; in [9], -79% (active); in assay [10], -84.4% (active).
With `COc1ccc(C(=O)/C=C/c2cc3c(cc2Br)OCO3)cc1S(N)(=O)=O`, the growth in [1] was -31.1% (active); in [2], 13.5%; in assay [3] it was 6.66% (active); in assay [4] it was -38.4% (active); in assay [5] it was -0.316% (active); in assay [6] it was 15.4%. The growth in assay [7] was -46.3% (active); in assay [8], 0.453% (active); in [9], -40.4% (active); in assay [10], -69% (active).
